# Measurements published in PubChem BioAssay AID743088 (The Scripps Research Institute Molecular Screening Center, 2013).
# Unmarked numbers belong to inactive results.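 Rule for the calls: active = binding inhibited by at least 50%, or stimulated by at least 50%, shown as inhibition of -50% or lower; inactive = the rest.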
# Test system: Imidazoline I2 Central
# Assay: off-target binding across receptor panel, profiling panel, selectivity assay for AVPR1a antagonist project, biochemical, Panlabs HitProfilingScreen (AID 743088)
# Details: Panlabs radioligand binding panel, 30 targets, at 10 µM, hits give high values
smiles,measurement,value
O=C(C1CCN(c2ccc(Cl)cn2)CC1)N(CC1CC1)c1ccc(Cl)cc1,inhibition of binding,27%
